From PubChem
This is a sample that favours compounds with a hit; in the whole collection about 1.4% have one here.
PGC1a acetyl inh = lowers PGC1a acetylation signal in U2OS cells | 350,000 compounds, 0.17% hits | inhibition, % at 15.6 µM | AlphaScreen anti-acetyl-lysine; with virally co-expressed GCN5 acetyltransferase;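 active = every replicate shows inhibition of at least 40%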;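 note: 0% = neutral control wells and 100% = positive control wells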
RAD52 inh = blocks human RAD52 DNA annealing | P43351 | recombinant RAD52 DNA annealing, FRET fluorescence | inhibition, % at 18.7 µM | 360,000 compounds, 0.46% hits | AID 651710;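 active = every replicate showing at least 50% inhibition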
GSIS activator = GLuc luminescence reporter in INS-1E cells, primary screen for activators of glucose-dependent secretion of insulin; INS-1E GLuc reporter insulin secretion, 2-3 h; activation, % at 16.6 µM; 370,000 compounds, 0.61% hits; AID 743287;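 active = lowest replicate activation of at least 40%, so every replicate reaches that level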;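 note: 0% = median of neutral control wells and 100% = median of IBMX positive control wells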
ERAP1 HTS inh = inhibitors of human ERAP1 aminopeptidase; Q9NZ08; recombinant ERAP1, Leu-AMC fluorescence, 60 min; inhibition, % at 10.7 µM; 340,000 compounds, 0.15% hits;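 active = mean replicate inhibition of at least 30%, or all replicates individually reaching that 30% level; inactive = mean below 30% and not every replicate reaching it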;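 note: 0% = neutral control wells and 100% = L-leucinethiol positive control wells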
AF4-AF9 inh = inhibitors of human MLL-AF4/AF9 interaction; P42568; AlphaScreen, biotin-AF4 peptide binding to FLAG-AF9; inhibition, % at 10 µM; 350,000 compounds, 0.47% hits; AID 651704;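 active = every replicate reaching a set inhibition limit, whatever the replicate mean, cut at about 25% in these data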;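 note: 0% = plate neutral control median and 100% = total signal loss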
Target sequence (P42568 whole entry, looked up): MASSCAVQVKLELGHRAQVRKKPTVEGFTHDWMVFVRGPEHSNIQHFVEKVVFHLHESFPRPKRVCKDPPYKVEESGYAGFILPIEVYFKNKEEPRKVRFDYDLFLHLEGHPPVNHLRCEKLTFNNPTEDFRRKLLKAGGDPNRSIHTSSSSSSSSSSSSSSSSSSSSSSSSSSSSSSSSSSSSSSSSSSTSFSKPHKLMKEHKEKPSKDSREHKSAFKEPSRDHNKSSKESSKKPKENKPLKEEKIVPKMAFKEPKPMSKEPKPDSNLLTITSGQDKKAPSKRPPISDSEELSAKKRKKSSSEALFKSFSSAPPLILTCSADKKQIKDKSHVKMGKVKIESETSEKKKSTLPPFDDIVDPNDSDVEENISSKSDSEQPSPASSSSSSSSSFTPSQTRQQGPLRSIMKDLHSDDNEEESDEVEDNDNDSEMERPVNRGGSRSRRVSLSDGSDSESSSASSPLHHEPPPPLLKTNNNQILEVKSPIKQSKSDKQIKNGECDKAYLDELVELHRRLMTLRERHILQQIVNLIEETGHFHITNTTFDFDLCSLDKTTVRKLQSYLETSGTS
RAD54 inh = blocks human RAD54 Holliday junction branch migration. inhibition, % at 10.4 µM. 360,000 compounds, 0.14% hits. FAM/BHQ fluorescence;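 active = mean normalized replicate activity at least 40 and at least half of replicates scoring 40 or more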;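 note: 0% = median of neutral control wells and 100% = median of positive control wells; inhibitors cause a drop in the FAM fluorescence signal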
* hit, by the source's call; . = no result shown.

SMILES | PGC1a acetyl inh | RAD52 inh | GSIS activator | ERAP1 HTS inh | AF4-AF9 inh | RAD54 inh
COc1ccccc1CN1C[C@@H]2N[C@H](C1)C2c1ccc(/C=C/c2ccccc2)cc1 (stereo partly drawn) | -4 | 68* | -21 | 0 | 30* | .
O=C(C[C@H]1C=C[C@@H](NC(=O)C2CCOCC2)[C@H](CO)O1)NCC1CCCCC1 | 6 | 4 | 17 | -3 | -3 | -14
NC(=O)N/N=C/c1sc(N2CCCCC2)nc1-c1cccs1 | -5 | -6 | 10 | 0 | 30* | -3
CC=Cc1ccc2n(c1=O)C[C@@H]1[C@@H](CO)[C@H](C(=O)NCc3ccccn3)[C@H]2N1CCC (mixture of isomers) | -5 | 96* | 8 | 0 | 0 | -3
CC1CCN(CCCNC(=O)c2cc3sccc3n2C)CC1 | -4 | . | -7 | . | . | 1
Cc1c(C)c2c(OCC(=O)O)cc3c(c2oc1=O)CCC(C)(C)O3 | . | 6 | 248* | 1 | 6 | -6
CCc1nc(N)nc(N)c1-c1ccc(Cl)cc1 | 48* | -4 | . | -1 | -4 | -8
CN(C)CC#Cc1ccc([C@H]2[C@H](CO)N3CCCCN(C(=O)CN(C)C)C[C@@H]23)cc1 | 1 | 74* | 8 | 0 | 5 | -17
COc1ccc(/C=C/C(=O)O)cc1COc1cccc(C)c1 | . | . | 47* | . | . | .
Cc1ccc(S(=O)(=O)NCC(=O)N2CCC(C)CC2)cc1 | -1 | -13 | 1 | -4 | 48* | -6
CCC(=O)N(C)C[C@@H]1Oc2cc(-c3cccc(OC)c3)ccc2S(=O)(=O)N([C@@H](C)CO)C[C@@H]1C | 12 | 3 | 0 | 2 | -3 | 4
COc1ccccc1N1CCN(c2ncc(C(=O)N3CCN(c4cccc(Cl)c4)CC3)c3ccccc23)CC1 | 1 | 4 | -2 | 2 | 3 | .
O=C(O)CCCC[C@@H]1SC[C@@H]2NC(=O)N[C@@H]21 | -7 | -7 | 5 | -2 | 97* | 4
C[C@H]1CN([C@@H](C)CO)S(=O)(=O)c2ccc(C#Cc3ccc(F)cc3)cc2O[C@H]1CN(C)C(=O)CN(C)C | -16 | 71* | 35 | 2 | 19 | 4
COc1ccccc1NC(=O)N1CC[C@H]2[C@@H]1c1cc(-c3ccccc3)ccc1N(C)[C@H]2CO | 0 | 58* | -11 | 7 | -1 | 17
CCN1CCN(C(=O)c2ccc3c(=O)n(CCC4=CCCCC4)c(=O)[nH]c3c2)CC1 | -61 | . | . | . | . | 2
CC(C)(C)[C@@H]1C=C(C(=O)N2CCCCCCC2)O[C@H](OCc2ccc(CO)cc2)C1 | . | -11 | . | 2 | -2 | -6
O=C(C[C@H]1CC[C@@H](NS(=O)(=O)c2ccccc2)[C@H](CO)O1)N1CCC(Cc2ccccc2)CC1 | -2 | 9 | -2 | 3 | -1 | .
N#Cc1cccc(-c2ccc(C3[C@H]4CNC[C@@H]3N4Cc3ccc4c(c3)OCO4)cc2)c1 (stereo partly drawn) | -10 | 4 | 22 | 1 | -3 | .
CC(=O)N(C)C[C@H]1Oc2ccc(N(C)C)cc2C(=O)N(C)C[C@@H]1C | . | . | 13 | . | . | .
C[C@H]1CN([C@@H](C)CO)C(=O)c2cccc(NC(=O)c3cnccn3)c2O[C@@H]1CN(C)S(=O)(=O)c1ccc(Cl)cc1 | 10 | . | -2 | . | . | .
CCCCc1c(-c2ccccc2OC)ncn1Cc1ccc(C)cc1 | . | -10 | 66* | 5 | 15 | .
N#CC1=C(N)Oc2nc(-c3ccccc3)[nH]c2C1c1cccnc1 (stereo not drawn) | 13 | . | 48* | . | . | -12
Cc1ccc(S(=O)(=O)C2(C(=O)N3CCN(c4cc(C)ccc4C)CC3)CC2)cc1 | -14 | -17 | -32 | . | 38* | -7
O=C(NCc1ccco1)c1ccc2c(=O)n(CCC3=CCCCC3)c(=O)[nH]c2c1 | 1 | . | 68* | . | . | .
SMILES | PGC1a acetyl inh | RAD52 inh | GSIS activator | ERAP1 HTS inh | AF4-AF9 inh | RAD54 inh
C[C@@H]1CCCCO[C@@H](CN(C)CC2CCCCC2)[C@@H](C)CN([C@@H](C)CO)C(=O)c2cc(N(C)C)ccc2O1 | -18 | 14 | -3 | 4 | 20 | 10
O=C1N[C@H](c2ccccc2)COCc2cn(nn2)CC[C@H]1Cc1ccc(Cl)cc1 | . | . | 7 | . | . | .
COC(=O)C1=C(C)N(Cc2cccc(C(F)(F)F)c2)C(=NCc2ccc(OC)cc2)NC1c1ccccc1 (stereo not drawn) | . | -12 | . | 1 | 17 | .
CC(=O)N(C)C[C@H]1Oc2ccc(NC(=O)NC(C)C)cc2CC(=O)N(C)C[C@H]1C | . | . | 6 | . | . | .
COCCCNC(=O)C[C@H]1C[C@H](C(=O)N2CCCCC2)[C@@]2(CCc3ccccc3)c3[nH]c4cc(-c5ccco5)ccc4c3CCN2C1=O | . | -10 | -11 | . | 8 | -5
O=C(NC[C@H]1CC[C@H]2[C@H](CN2Cc2cccc(Cl)c2)O1)C1CCC1 | . | 67* | . | -8 | -3 | .
C[C@@H]1CN([C@@H](C)CO)C(=O)c2c(c3ccccc3n2C)-c2ccccc2CO[C@H]1CN(C)C(=O)[C@@H](Cc1ccccc1)N(C)C | -5 | 26 | 5 | 1 | 10 | 5
CSc1nc(Cl)cc(N2CCOCC2)n1 | 11 | -16 | 53* | 11 | -1 | .
O=[N+]([O-])c1ccccc1/C=C\C=N\N1CCN(c2ccccc2)CC1 | . | -5 | -5 | -1 | 42* | 2
CN(C)C(=O)c1ccc(-c2ccc([C@@H]3[C@@H](CO)N4C(=O)CN(C(=O)C5CC5)C[C@@H]34)cc2)cc1 | 4 | 0 | 67* | 1 | 0 | .
CC1CCCCN1C(=O)CN(C)S(=O)(=O)c1cccc2nsnc12 (stereo not drawn) | 42* | -6 | . | 4 | 0 | 1
O=C(Nc1ccccc1)Nc1nnc(-c2cccs2)s1 | -5 | . | 69* | . | . | 1
CCn1c(C)nc2cc(S(=O)(=O)C(F)(F)F)ccc21 | 5 | . | 99* | . | . | -3
CN(C)CC#Cc1ccc([C@@H]2[C@H](CO)N3CCCCN(C(=O)Nc4ccccc4F)C[C@@H]23)cc1 | -9 | 32 | 1 | 1 | 3 | 0
Cn1cnc(CCNC(=O)C[C@@H]2CC[C@H]3[C@@H](COC[C@@H](O)CN3C(=O)Nc3ccc(F)cc3)O2)c1 | 7 | 1 | -8 | -2 | -2 | -3
OCCN(Cc1ccccc1)CC1CC2C=CC1C2 (stereo not drawn) | -1 | . | -2 | . | . | 4
C[C@H]1CN([C@@H](C)CO)C(=O)c2cc(-c3cccnc3)cnc2O[C@@H]1CN(C)Cc1ccc(-c2ccccc2)cc1 | -1 | 17 | -38 | 0 | 16 | -4
Cc1ccccc1NC(=S)NC12CN3CN(CN(C3)C1)C2 | . | 5 | 8 | -1 | -6 | .
COc1ccc(S(=O)(=O)N2CCCCC2C)cc1 (stereo not drawn) | -7 | 5 | -3 | 1 | 29* | 3
Oc1ccccc1-c1cc(-c2cccc(F)c2)n[nH]1 | 4 | . | . | . | . | -5
CCN1CCN(C(=S)Nc2ccsc2C(=O)OC)CC1 | 5 | -17 | 0 | 5 | . | .
C[C@@H]1CN([C@H](C)CO)C(=O)Cc2cc(NC(=O)Cc3cn(C)c4ccccc34)ccc2O[C@@H]1CN(C)S(=O)(=O)c1cn(C)cn1 | -5 | 8 | 31 | -1 | 2 | -2
O=C(C[C@H]1C=C[C@H](NC(=O)c2ccccc2)[C@@H](CO)O1)NCc1ccc(Oc2ccccc2)cc1 | -19 | -4 | 30 | 2 | -9 | 1
CCCC[n+]1ccn(-c2nc3ccccc3nc2[N-]S(=O)(=O)c2cccs2)c1 | -8 | -11 | -30 | 5 | 1 | 94*
